High-throughput results deposited in PubChem by several laboratories.
AHR activator: human AHR activation; P35869; AHR-responsive luciferase reporter cells, luminescence; activation, % at 5 µM; hit rate 2.5% among 320,000; in the data active = activation above about 47%;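 note: 0% = vehicle wells and 100% = reference agonist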
Target sequence (P35869 whole entry, looked up): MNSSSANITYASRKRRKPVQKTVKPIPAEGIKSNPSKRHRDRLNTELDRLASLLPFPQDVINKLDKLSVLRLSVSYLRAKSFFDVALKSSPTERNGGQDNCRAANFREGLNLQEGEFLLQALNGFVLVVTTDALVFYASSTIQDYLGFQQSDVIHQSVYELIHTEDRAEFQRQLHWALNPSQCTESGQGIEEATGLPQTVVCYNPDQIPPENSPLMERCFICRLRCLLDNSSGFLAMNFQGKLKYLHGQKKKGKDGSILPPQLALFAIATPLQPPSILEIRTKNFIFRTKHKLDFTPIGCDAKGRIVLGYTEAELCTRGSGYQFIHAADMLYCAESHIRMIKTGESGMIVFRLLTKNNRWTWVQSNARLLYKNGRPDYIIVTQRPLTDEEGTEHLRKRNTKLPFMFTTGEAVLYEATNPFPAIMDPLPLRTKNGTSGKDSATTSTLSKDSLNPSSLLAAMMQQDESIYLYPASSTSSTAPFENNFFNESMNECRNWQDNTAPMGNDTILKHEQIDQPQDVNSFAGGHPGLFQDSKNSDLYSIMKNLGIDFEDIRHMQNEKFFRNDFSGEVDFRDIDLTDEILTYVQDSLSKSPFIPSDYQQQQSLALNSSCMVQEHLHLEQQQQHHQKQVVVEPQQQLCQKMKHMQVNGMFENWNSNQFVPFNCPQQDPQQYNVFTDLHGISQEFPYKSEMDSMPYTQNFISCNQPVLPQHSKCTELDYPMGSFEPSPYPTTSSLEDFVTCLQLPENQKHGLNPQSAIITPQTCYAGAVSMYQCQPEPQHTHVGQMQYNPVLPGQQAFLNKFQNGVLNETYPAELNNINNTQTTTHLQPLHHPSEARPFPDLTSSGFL
ADAM17 inh: inhibitors of human ADAM17; recombinant ADAM17, EDANS/DABCYL FRET peptide cleavage; inhibition, % at 6.95 µM; hit rate 0.83% among 370,000; AID 720648;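 active = inhibition above the mean of compounds lying between control limits plus 3 SD, set per campaign, cut at about 8.5% in these data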;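 note: 0% = DMSO-only wells as the low control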
KLK7 zymogen act: proKLK7 (human) activation, primary screen. hit rate 0.9% among 370,000. AID 652039. purified proKLK7, EDANS-DABCYL substrate fluorescence; 100% is mature enzyme control, 0% vehicle. activation, % at 7 µM. P49862;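 active = activation above the mean of all tested compounds plus 3 SD, computed per campaign excluding outliers beyond control limits, cut at about 13% in these data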
NR3A LBD binder: modulates the human NR3A ligand-binding domain | NR3A LBD differential scanning fluorimetry, Tm shift; 0% = protein alone, 100% = glycine-bound protein | Tm shift relative to glycine control, % at 25 µM | hit rate 2.5% among 340,000 | AID 1259313;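 active = melting temperature shift of at least 10% of the positive control shift, at one fixed dose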
ADAM10 inh: ADAM10 inhibition, QFRET primary screen; O14672; inhibition, % at 7 µM; hit rate 0.62% among 370,000; recombinant ADAM10, EDANS/DABCYL FRET peptide cleavage, 3 h;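 active = inhibition above a per-campaign cutoff equal to the mean of compounds falling between control-based bounds plus 3 SD, cut at about 20% in these data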;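 note: 0% = DMSO wells while the 100% control is not disclosed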
rCAG RNA binder: binds r(CAG) RNA repeats; r(CAG) RNA repeat, TO-PRO-1 dye displacement fluorescence; inhibition, % at 3 µM; hit rate 1.3% among 370,000; AID 651821;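 active = inhibition above the plate cutoff, the mean of all test compounds on that plate plus 3 SD, cut at about 35% in these data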;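 note: 0% = DMSO alone and 100% = 100 µM mitoxantrone as full dye displacement; higher means more dye released from RNA so lower well fluorescence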
AHR act confirm: human AHR activation, confirmation | shares compounds with AHR activator | human cells, AHR-responsive luciferase reporter, luminescence | activation, % at 9 µM | hit rate 87% among 2,300 | AID 2845; in the data active = activation above about 49%;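 note: HepG2 hepatoma cells carrying a DRE-driven firefly luciferase reporter; 0% = vehicle wells and 100% = reference agonist wells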
PXR counter: PXR activation, counter-screen for AHR activators; shares compounds with AHR activator; cell-based PXR reporter, luciferase luminescence; activation, % at 11.6 µM; hit rate 88% among 2,300; AID 434939; in the data active = activation above about 11%;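 note: human hepatoma DPX-2 cells expressing full-length human PXR; 0% = DMSO and 100% = reference agonist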
* hit, by the source's call; i = inactive; nt = not tested or not shown. This is a sample that favours compounds with a hit; in the whole collection about 7% have one here.

SMILES	AHR activator	ADAM17 inh	KLK7 zymogen act	NR3A LBD binder	ADAM10 inh	rCAG RNA binder	AHR act confirm	PXR counter
COc1ccc(S(=O)(=O)Nc2ccc(-c3ccc(N4CCCC4)nn3)cc2)cc1C	1	-1	-1	-8	-9	10	nt	nt
CCCOc1ccccc1NC(=O)c1ccc(N)cc1	101*	7	0	3	7	0	117*	47*
COc1ccc(NC(C)=O)cc1NC(=O)c1ccc(Cl)cc1	29	-2	0	-4	-9	0	nt	nt
COC(=O)c1cc(C(c2ccccc2O)C2CCCO2)n2cccc(C(C)(C)C)c12 (stereo not given)	nt	-66	-9	nt	-261	7	nt	nt
N#C/C(=C\c1ccc(N2CCCCC2)o1)C(=O)Nc1cccc(Br)c1	100*	1	0	0	-5	-18	72*	13*
CCc1ccc(CCNC(=O)OC2CC3CC2[C@H]2CCCCN2[C@H]3Cc2ccccc2)cc1 (stereo not given in full)	nt	-2	0	nt	-5	3	nt	nt
Clc1ccccc1-c1nc(-c2ccc(Br)o2)no1	100*	-5	-1	2	-9	0	108*	43*
S=C(NCc1ccc2[nH]c3c(c2c1)CCCC3)Nc1ccccc1	112*	0	1	2	-17	11	71*	36*
COc1ccccc1CNc1ccc2c(c1)OC[C@H](CC(C)C)NS2(=O)=O	nt	-2	1	nt	-11	0	nt	nt
COC(=O)C1CN(C2CCCC2)CCS(=O)(=O)N1Cc1ccc(F)cc1 (stereo not given)	nt	-3	0	nt	1	-1	nt	nt
Cc1ccc2c(c1)=C(c1sc(N(C)c3ccc(O)cc3)nc1O)C(=O)N=2	4	-2	0	-10	0	25	nt	nt
Cn1ncc(Br)c1C(=O)Nc1ccc(F)cc1F	85*	-3	0	1	-4	0	80*	17*
CCOC(=O)c1cc(C)sc1NC(=O)C(c1ccccc1)c1ccccc1	0	-1	-1	0	1	5	nt	nt
CCCCCN(C(=O)NC(=O)Nc1ccc(C)cc1C)S(C)(=O)=O	2	-1	0	-2	-9	2	nt	nt
C=CCNc1nc(N)c([N+](=O)[O-])c(Nc2cccc(Cl)c2)n1	89*	7	0	2	2	5	132*	13*
CCCN1Cc2cccc(C(=O)NCc3ccc4c(c3)OCO4)c2C1=O	80*	1	0	-2	4	-5	50*	141*
COCC(=O)Nc1nnc(-c2ccc(C(C)(C)C)cc2)s1	86*	-1	0	0	1	-2	99*	30*
CCC(C)OC(=O)c1[nH]c2c(c1C)C(=O)CC(c1ccc(N(C)C)cc1)C2 (stereo not given)	82*	3	0	-9	2	9	35	70*
CCOC(=O)c1ccc(NC(=O)C2CCCN(S(=O)(=O)c3cnc[nH]3)C2)cc1 (stereo not given)	1	-2	0	-1	-8	0	nt	nt
O=S1(=O)c2ccc(Br)cc2OC[C@H](c2ccccc2)N1Cc1ccccc1	nt	-4	-1	nt	-12	4	nt	nt
CCOc1ccc(-c2nc(N)nc(C)c2-c2ccc(Cl)cc2)c(O)c1	90*	5	-1	-24	12	0	79*	39*
Cc1ccc(Nc2nc(N)nc(-c3oc4ccccc4c3C)n2)cc1	104*	nt	nt	3	nt	nt	-7	85*
O=C(CN(c1ccc(F)cc1)S(=O)(=O)c1ccc2c(c1)OCCO2)Nc1ccc2c(c1)OCO2	101*	2	1	-9	12	3	52*	72*
COC(=O)c1[nH]c2ccccc2c1NC(=O)Oc1ccccc1	95*	-14	4	17*	-36	-1	48*	19*
CCCOc1ccc(C2NC(=S)NC(C)=C2C(=O)c2ccccc2)cc1OC (stereo not given)	4	-1	0	3	-3	4	nt	nt
SMILES	AHR activator	ADAM17 inh	KLK7 zymogen act	NR3A LBD binder	ADAM10 inh	rCAG RNA binder	AHR act confirm	PXR counter
CC1=CCC2C(=O)N(c3ccc(C)c(Br)c3)C(=O)C2C1 (stereo not given)	90*	-1	0	-2	-6	-3	3	87*
COc1cc2c(cc1NC(=O)c1cccc(S(=O)(=O)N(C)C)c1)oc1ccccc12	79*	-6	-1	14*	-1	13	65*	42*
N=C1S/C(=C\c2ccco2)C(=O)N1c1nccs1	112*	-2	0	-1	-3	8	111*	10*
N#CCC(C(=O)c1cccnc1)c1ccccc1 (stereo not given)	nt	5	0	nt	7	1	nt	nt
COc1ccc(-c2cc(C(=O)O)c3c(C)nn(-c4ccccn4)c3n2)cc1	1	-355	-34	2	i	3	nt	nt
CC(C)C[C@H](NS(=O)(=O)c1ccc(F)cc1F)C(=O)N1CCC[C@H]1C(=O)NCc1ccccc1	nt	-2	0	nt	-7	0	nt	nt
Cc1cccc(NC(=O)c2sc3nc(N)c(C#N)cc3c2N)c1	111*	-3	0	0	-18	11	61*	29*
COc1ccc(-n2c(SCC(=O)c3ccc4ccccc4c3)nnc2-c2ccccc2)cc1	nt	2	-1	nt	4	12	nt	nt
CCn1c2ccccc2c2cc(NC(=O)COC(=O)c3cc(F)ccc3F)ccc21	nt	1	-1	nt	3	2	nt	nt
Cc1ccc2nc(SCc3nc4c(cnn4-c4ccccc4)c(=O)[nH]3)[nH]c2c1	121*	2	0	-2	0	6	29	37*
CC(C)N(Cc1ccccc1)S(=O)(=O)c1n[nH]c(C(C)(C)C)n1	nt	0	0	nt	-1	3	nt	nt
CN(C(=O)[C@@H]1CC=C[C@@H]2CCN(C3CCCCC3)C(=O)[C@@H]21)c1ccccc1	nt	-1	nt	nt	-2	nt	nt	nt
O=S(=O)(Cc1ccccc1)N1CCCc2ccccc21	125*	-3	0	-2	-5	0	114*	80*
O=C(Nc1ccccn1)c1ccc2ccccc2c1O	151*	-22	0	-10	-46	6	152*	16*
COc1ccc2c(c1)C(=NNc1ccc(C(=O)O)cc1)c1cc(OC)ccc1-2	86*	-4	0	2	-4	32	108*	11*
Clc1ccccc1Cn1nnc(-c2cccs2)n1	117*	2	-1	-4	9	-2	150*	37*
Cc1cccc(N/C(N)=N/c2nc(C)cc(C)n2)c1	81*	-4	1	4	2	12	50*	12*
Cn1c(/C=N/Nc2nc3ccccc3[nH]2)nc2ccccc21	88*	2	-1	5	18	18	60*	9
Cc1cc(C)c2c(C)c(C(=O)NCc3ccncc3)oc2c1	83*	0	0	1	-4	0	73*	24*
CC1=CCC2C(=O)N(c3ccc(C)cc3)C(=O)C2C1 (stereo not given)	0	-3	1	-1	0	-2	nt	nt
